RecA splice inh = Mtb RecA intein splicing inhibition; P9WHJ3; cell-free RecA intein splicing, fluorescence; 290,000 tested, 0.75% active; AID 2221; inhibition, % (test concentration not listed); in the data active means inhibition above about 30%;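 further: 0% = vehicle wells and 100% = reference inhibitor control wells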
Rv3671c protease = inhibits the M. tuberculosis serine protease Rv3671c; P9WHR9; inhibition, % at 5.96 µM; 320,000 tested, 0.048% active; in the data active means inhibition above about 38%;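 further: extracellular domain of Rv3671c used as enzyme; 0% = enzyme with DMSO and 100% = no enzyme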
UGM FP inh = inhibitors of M. tuberculosis UDP-galactopyranose mutase. 320,000 tested, 0.06% active. inhibition, % at 10 µM. purified UGM, fluorescence polarization probe displacement. P9WIQ1; in the data active means inhibition above about 10%, passing the limit was not always enough
Vc quorum ag = induces V. cholerae light production without autoinducers. 350,000 tested, 0.16% active. AID 588436. activation, % at 18.7 µM. V. cholerae BH1578 lux reporter, luminescence, 6 h; in the data active means activation mostly above about 9.7%, no sharp cut-off
GDH-TPI counter = counter-screen for M. tuberculosis FBA inhibitors: GDH-TPI coupled enzymes; 360,000 tested, 1.2% active; GDH-TPI coupled enzyme counterscreen, NADH absorbance; inhibition, % at 4.8 µM; in the data active means inhibition above about 30%;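 further: 0% = DMSO wells and 100% = wells lacking the enzyme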
Mtb FBA inh = inhibits M. tuberculosis FBA enzyme; inhibition, % at 1 µM; purified M. tuberculosis FBA, fluorescence read-out; AID 588726; 360,000 tested, 2.3% active; P9WQA3; in the data active means inhibition above about 27%;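 further: 0% = vehicle and 100% = reference inhibitor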
Target sequence (P9WQA3 whole entry, looked up): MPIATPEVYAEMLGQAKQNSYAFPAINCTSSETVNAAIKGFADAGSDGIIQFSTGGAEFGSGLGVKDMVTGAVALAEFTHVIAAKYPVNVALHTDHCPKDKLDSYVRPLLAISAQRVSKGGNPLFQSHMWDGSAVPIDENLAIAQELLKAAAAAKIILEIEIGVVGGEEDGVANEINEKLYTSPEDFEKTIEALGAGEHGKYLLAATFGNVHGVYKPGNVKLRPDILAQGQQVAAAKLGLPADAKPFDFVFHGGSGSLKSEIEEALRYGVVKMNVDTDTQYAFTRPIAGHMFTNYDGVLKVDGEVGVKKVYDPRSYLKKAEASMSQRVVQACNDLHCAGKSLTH
Starred values were filed as active, the others as inactive. Rows were chosen to be rich in hits. Some 4.1% of all compounds tested hit in one or more screens of this group.

`CC(C)NC(=O)C1(C)CCN1C(=O)c1ccccc1` (centres undefined) gave Vc quorum ag 0, GDH-TPI counter -1 and Mtb FBA inh -3.
Screening O=C(O)CSc1nnc(COc2ccc(Br)cc2)n1-c1ccccc1 returned RecA splice inh 1, Rv3671c protease 3, UGM FP inh 0, Vc quorum ag -1, GDH-TPI counter -4 and Mtb FBA inh 1.
`O=C(Cc1ccccc1F)c1ccc(O)cc1O` gave RecA splice inh 1, Rv3671c protease 1, UGM FP inh 0, Vc quorum ag -1, GDH-TPI counter 25 and Mtb FBA inh -4.
`Cc1cccc(NC(=S)N/N=C/c2c[nH]c3ccccc23)c1` gave RecA splice inh 11, Rv3671c protease 13, UGM FP inh -1, Vc quorum ag inactive, GDH-TPI counter 36* and Mtb FBA inh 2.
Screening CCCC(=O)N(Cc1cc(=O)[nH]c2ccccc12)c1ccc(OC)cc1 returned RecA splice inh 5, Rv3671c protease 6, UGM FP inh 1, Vc quorum ag inactive, GDH-TPI counter 3 and Mtb FBA inh -3.
For O=c1[nH]cccc1-c1nc2ccccc2n1Cc1cccc(F)c1 the results were RecA splice inh -1, Rv3671c protease -2, UGM FP inh -1, Vc quorum ag 1, GDH-TPI counter 8 and Mtb FBA inh 162*.
Screening Cc1ccc(C2CC(c3cccs3)=NN2C(=O)CSC2=NCCS2)cc1 (centres undefined) returned RecA splice inh 57*, Rv3671c protease -2, UGM FP inh -3, Vc quorum ag -2, GDH-TPI counter 14 and Mtb FBA inh 16.
Screening COc1ccc(OC(F)(F)F)cc1CC1(C)C(=O)Nc2c(Cl)ccc(Cl)c21 (centres undefined) returned Vc quorum ag inactive, GDH-TPI counter 10 and Mtb FBA inh -3.
Screening CC(=O)Nc1ccc(/C=N/NC(=O)c2cccc(S(=O)(=O)N3CCOCC3)c2)cc1 returned RecA splice inh -3, Rv3671c protease 0, UGM FP inh 0, Vc quorum ag 0, GDH-TPI counter 36* and Mtb FBA inh 1.
Cc1ccc(N2CC(C(=O)OCC(=O)Nc3ccccc3C)CC2=O)cc1 (centres undefined) was read as Rv3671c protease -8, UGM FP inh -1, Vc quorum ag inactive, GDH-TPI counter 1 and Mtb FBA inh -4.
O=C(OCc1ccccc1)/C(=C(\O)c1ccccc1Br)c1ccc(-c2ccccc2)cn1 was read as RecA splice inh 1, Rv3671c protease -3, UGM FP inh -1, Vc quorum ag inactive, GDH-TPI counter -3 and Mtb FBA inh 0.
Screening CCOC(=O)C1CCCN(c2cc(=O)n(Cc3ccc(F)cc3)c(=O)[nH]2)C1 (centres undefined) returned RecA splice inh 0, Rv3671c protease 0, UGM FP inh -3, Vc quorum ag 1, GDH-TPI counter -8 and Mtb FBA inh -1.
O=C(NC1CCCCC1)N(Cc1cc2cc3c(cc2[nH]c1=O)OCCO3)CC1CCCO1 (centres undefined) was read as RecA splice inh -2, Rv3671c protease 5, UGM FP inh 4, Vc quorum ag 2, GDH-TPI counter 36* and Mtb FBA inh 23.
O=c1[nH]cccc1-c1nc2ccccc2n1Cc1cccc(Cl)c1 was read as RecA splice inh -1, Rv3671c protease -3, UGM FP inh 0, Vc quorum ag 0, GDH-TPI counter 3 and Mtb FBA inh 135*.
For CCOC(=O)c1cc(NC(=O)c2ccccc2)c(=O)oc1-c1ccccc1 the results were RecA splice inh -1, Rv3671c protease -9, UGM FP inh 1, Vc quorum ag inactive, GDH-TPI counter 33* and Mtb FBA inh 2.
Screening COc1cc(OC)c(OC)cc1CNC(=O)c1cccc(S(=O)(=O)N2CCc3ccccc3C2)c1 returned Vc quorum ag 0, GDH-TPI counter -5 and Mtb FBA inh 0.
`CC(C)(OC(=O)c1cccs1)c1cc2ccccc2c(=O)o1` gave Rv3671c protease -1, UGM FP inh 0, Vc quorum ag inactive, GDH-TPI counter 8 and Mtb FBA inh 3.
`Cc1cc(=O)[nH]c(N/N=C/c2cc(C)n(CC(F)(F)F)c2C)n1` gave RecA splice inh -4, Rv3671c protease 8, UGM FP inh -1, Vc quorum ag -4, GDH-TPI counter 40* and Mtb FBA inh 3.
`O=C(c1ccc(Br)c(S(=O)(=O)N2CCOCC2)c1)N1CCN(C/C=C/c2ccccc2)CC1` gave Vc quorum ag inactive, GDH-TPI counter -4 and Mtb FBA inh -3.
O=C(Nc1cccc(S(=O)(=O)N2CCCCCC2)c1)C1=COCCO1 was read as RecA splice inh 2, Rv3671c protease 0, UGM FP inh 0, Vc quorum ag inactive, GDH-TPI counter -2 and Mtb FBA inh -1.
